From PubChem
Only some compounds are listed: those with a hit (about 4.6% of all), similar ones and a draw of the others.
SKKanGAS inh: blocks kanamycin growth of S. pyogenes SKKanGAS strain; BacTiter-Glo, 6 h; inhibition, % at 7.5 µM; hit rate 1.3% among 300,000; AID 1662;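 active = mean replicate score, as percent of positive control median, at least 50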;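 also: strain carries kanamycin resistance gene driven by streptokinase promoter and grows in 40 µg/ml kanamycin; loss of luminescence reflects streptokinase promoter inhibition or plain growth inhibition; 0% = median of DMSO wells and 100% = positive control at its reference dose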
PfHsp90 yeast 2: growth inhibition of yeast expressing Plasmodium Hsp90 | S. cerevisiae expressing PfHsp90, BacTiter-Glo ATP, 48 h; yeast lacking PDR1 and PDR3 efflux regulators | inhibition, % at 9.4 µM | AID 504621 | hit rate 0.32% among 310,000;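 active = every replicate shows inhibition above about 80%, whatever the replicate mean, limit read from the data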;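 also: 0% = DMSO neutral controls and 100% = 20 µM radicicol positive controls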
TIM10 inh: TIM10 yeast growth inhibition; hit rate 1.4% among 330,000; AID 463195; inhibition, % at 10 µM; S. cerevisiae TIM10 strain growth, BacTiter-Glo luminescence, 24 h;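 active = inhibition of 40% or more at the single tested concentration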;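 also: wild-type TIM10 isogenic control strain grown at permissive 25 °C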
tim23-1 inh: tim23-1 yeast growth inhibition; AID 463212; S. cerevisiae tim23-1 growth, BacTiter-Glo luminescence, 24 h; inhibition, % at 20 µM; hit rate 1.3% among 330,000;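 active = growth inhibition of the mutant yeast at or above 50%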;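 also: temperature-sensitive mutant grown at 25 °C; plate controls were DMSO-treated mutant yeast for no effect and medium wells lacking yeast for full effect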
NLRP3 yeast inh: NALP3 inhibition in yeast; Yeast reconstituted NLRP3/ASC/caspase-1, beta-gal luminescence, 24 h; inhibition, % at 10 µM; hit rate 0.39% among 330,000; AID 2825;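 active = inhibition of 50% or more; inactive = inhibition below 50%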;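 also: plate controls were induced DMSO wells for no effect and uninduced yeast grown without galactose for full effect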
tim10-1 inh: growth inhibitors of tim10-1 mutant yeast. S. cerevisiae tim10-1 ts strain growth, BacTiter-Glo, 24 h. hit rate 2.2% among 330,000. inhibition, % at 20 µM;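 active = inhibition of at least 40%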;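 also: mutant grown at 25 °C; 0% = DMSO wells with yeast and 100% = wells holding no yeast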
tim10 confirm: confirmation of TIM10 yeast growth inhibitors; shares compounds with TIM10 inh; S. cerevisiae tim10 strain growth, BacTiter-Glo luminescence, 24 h; inhibition, % at 10 µM; hit rate 63% among 4,600; AID 463215;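 active = inhibition of yeast growth at or above a set limit in either of two replicates at 10 µM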;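 also: this counterscreen used the strain with wild-type TIM10; 0% = yeast with DMSO and 100% = medium wells lacking yeast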
The depositor's hits bear a star; . = no result shown.

SMILES | SKKanGAS inh | PfHsp90 yeast 2 | TIM10 inh | tim23-1 inh | NLRP3 yeast inh | tim10-1 inh | tim10 confirm
Nc1c2c(nc3sc4c(c13)CCCC4)-c1ccccc1CC2 | 19.6 | -1.7 | 42.6* | 23.0 | -13.6 | 22.3 | 41.3*
CCOc1ccc(/C=N/N(C)c2ccccc2)cc1OC | -5.8 | -23.4 | -1.2 | 6.5 | 31.5 | 16.5 | .
O=C(COc1ccccc1)Nc1ccc(S(=O)(=O)N2CCCCCC2)cc1 | 11.0 | -5.4 | 71.1* | 35.3 | 1.1 | 37.7 | 59.7*
COc1ccc2occ(C(=O)c3ccccc3)c2c1 | 5.9 | -44.4 | 5.2 | 15.7 | 4.0 | 16.2 | .
Cc1ccc(C(=O)Cn2c(C(=O)/C=C/c3ccccc3)nc3ccccc32)cc1 | -1.7 | . | 42.9* | 30.0 | -4.7 | 38.0 | 32.5*
O=C(N/N=C/c1cccc(OC(=O)c2ccco2)c1)c1ccc(F)cc1 | -2.7 | 17.4 | 41.3* | 14.4 | 13.3 | 13.4 | 32.0*
O=c1cc(-c2ccccc2)n(S(=O)(=O)c2ccccc2)o1 | 1.3 | 16.2 | 39.9 | 31.5 | 19.6 | 35.6 | .
COc1ccc(NC(=O)C(CC(=O)O)Cc2ccc(C)cc2)cc1 (stereo not given) | 1.9 | . | -1.5 | 13.8 | -6.6 | -24.9 | .
Cc1ccsc1C(=O)N1CCC(CO)(Cc2ccccc2)CC1 | -4.3 | -2.2 | 2.7 | 16.4 | 0.5 | 0.8 | .
Fc1ccc(/C=N/n2c(-c3cccs3)n[nH]c2=S)cc1 | -7.0 | 4.1 | 44.8* | 41.4 | 21.4 | 29.9 | 28.2
O=C(CCc1ccccc1)NC(=S)Nc1cccc(Br)c1 | 39.6 | 0.7 | 47.7* | 41.8 | 2.0 | 37.0 | -16.4
COc1ccccc1CN1CCCC(CN(CCN(C)C)C(=O)c2ccc(C)cc2)C1 (stereo not given) | -1.9 | -5.5 | -1.9 | 0.4 | 23.1 | 3.2 | .
COC(=O)c1c(NC(=O)COc2ccc(Cl)cc2)sc2c1CC(C)(C)NC2(C)C | 67.6* | 7.0 | 46.3* | 43.8 | 21.8 | 39.4 | 30.6
CCn1cc([N+](=O)[O-])c(C(=O)N2N=C3/C(=C/c4cccs4)CCCC3C2c2cccs2)n1 (stereo not given) | 7.8 | . | 41.1* | 27.3 | 11.6 | 32.5 | 8.7
Cc1ccc(-c2csc(N(CC3CCCO3)C(=O)c3ccco3)n2)cc1 (stereo not given) | -2.7 | -16.9 | 43.3* | 5.0 | 13.6 | 27.3 | 42.3*
O=C(COC(=O)/C=C/c1ccccc1)NCCc1ccc(F)cc1 | . | . | -1.9 | 11.5 | -14.6 | 4.7 | .
Cc1cc(C)nc(N/N=C/c2ccccc2OCc2cccc(Br)c2)n1 | -1.5 | -43.5 | 48.3* | 38.8 | 29.7 | 39.4 | 1.5
CCN(CC)S(=O)(=O)c1ccc(OCC(=O)NC(=O)c2ccccc2OC)c([N+](=O)[O-])c1 | 0.8 | 21.3 | 3.0 | -13.4 | 22.1 | 6.4 | .
CCN(C[C@H]1N[C@@](C)(C(=O)OC)[C@H]2C(=O)N(Cc3ccccc3)C(=O)[C@@H]12)C(=O)Nc1ccc(C)cc1 | . | -5.2 | 11.1 | 0.8 | 0.4 | 15.1 | .
COc1ccccc1N1C(=O)CC(Sc2nccc(C)n2)C1=O (stereo not given) | -2.9 | -10.6 | 1.8 | 8.2 | 10.8 | -0.8 | .
Cc1cc(C(=O)COC(=O)CC2Sc3ccccc3NC2=O)c(C)n1-c1ccccc1 (stereo not given) | 4.3 | -7.6 | 57.4* | 25.7 | 3.8 | 36.2 | 32.0*
CCN(c1ccccc1)S(=O)(=O)c1ccc2c(c1)CC(C)N2C(=O)C1CC1 (stereo not given) | 6.4 | 5.7 | 5.0 | 27.4 | 2.4 | 27.6 | .
C=CCn1c(O)c(N=Nc2ccccc2O)c2ccccc21 | . | 195.1* | 49.0* | 48.2 | 37.5 | -15.4 | 64.7*
Cc1sc2ncnc(N3CCCC(C)C3)c2c1C (stereo not given) | 18.6 | . | 13.9 | 31.6 | 19.5 | 17.1 | .
CCCCN(CCCC)C(=O)c1cc(Cl)ccc1[N+](=O)[O-] | 0.1 | -4.6 | -13.6 | 28.1 | -36.5 | 9.1 | .
SMILES | SKKanGAS inh | PfHsp90 yeast 2 | TIM10 inh | tim23-1 inh | NLRP3 yeast inh | tim10-1 inh | tim10 confirm
S=C(NCc1ccco1)Nc1cc(-c2ccccc2)[nH]n1 | -4.3 | . | 40.4* | 41.0 | 16.9 | 32.8 | 31.2
Cc1cc(=O)oc2cc(NC(=O)c3ccccc3Cl)ccc12 | -3.2 | -2.0 | -3.5 | 15.2 | 18.5 | 11.8 | .
CCOC(=O)c1nn2c(C(F)(F)F)cc(-c3ccc(OC)cc3)nc2c1Br | 4.5 | -38.6 | -0.3 | 11.3 | 15.1 | 0.5 | .
CC(C)(C)c1nnc(NC(=S)Nc2ccccc2)s1 | 21.5 | 31.8 | 45.4* | 28.3 | 49.1 | 35.0 | 24.2
Cc1ccc(Nc2ccc3nonc3c2[N+](=O)[O-])cc1 | -1.9 | -11.6 | 14.2 | 6.7 | 4.3 | 12.2 | .
CC(=O)Nc1cccc(NC(=O)CSc2nc(=O)n(Cc3ccccn3)c3c2CCC3)c1 | -5.7 | . | 96.7* | 7.6 | 11.6 | 7.9 | 3.8
O=C(Nc1cc(Oc2ccc(Cl)cc2)cc([N+](=O)[O-])c1)c1ccco1 | 11.6 | -61.9 | 64.8* | 39.7 | 32.5 | 31.6 | -12.8
CC(=O)c1c(C)oc2ccc(N(C(C)=O)S(=O)(=O)c3cccc4cccnc34)cc12 | -0.2 | -7.1 | -10.0 | 4.8 | -9.3 | 9.7 | .
Cc1cccc(C)c1NC(=S)NC(=O)c1ccc(Br)o1 | 0.4 | -43.8 | 42.1* | 37.9 | -17.0 | 34.1 | 43.0*
CC(C)NC(=O)c1ccc(-c2ccccc2C(F)(F)F)o1 | -4.1 | -29.4 | 18.1 | 30.4 | 44.5 | 26.1 | .
Cc1ccc(O)c(CNc2cccc3cccnc23)c1 | 8.1 | -7.7 | 13.6 | 14.1 | 12.2 | 13.1 | .
O=C(CSCc1ccc(Cl)cc1)Nc1ccc(S(=O)(=O)N2CCCCCC2)cc1 | 1.5 | -10.6 | 41.0* | 39.5 | 14.4 | 35.1 | -22.9
Cc1c(O)ccc2c3c(c(=O)oc12)CCCC3 | . | 13.2 | 41.1* | 31.4 | 19.1 | 29.5 | 31.4*
CC(c1ccco1)N(C(=O)c1ccccc1F)c1ccccn1 (stereo not given) | -7.9 | 31.1 | 10.9 | 12.7 | 5.1 | 12.8 | .
Cc1ccc(Nc2cc(C)nc3ncnn23)cc1 | 1.9 | 6.9 | -1.6 | 6.1 | 10.0 | 14.5 | .
O=c1[nH]c2ccccc2nc1Cc1ccc([N+](=O)[O-])cc1 | 2.6 | -22.9 | 6.2 | 1.3 | 25.7 | -10.8 | .
COc1ccc(/C=N/Nc2ncnc3scc(-c4ccccc4)c23)cc1OC | -5.0 | -2.4 | 57.9* | 26.2 | 7.3 | 31.8 | 43.8*
Brc1ccc(CSc2nnc(-c3cnccn3)n2Cc2ccco2)cc1 | 2.2 | -20.1 | 44.7* | 45.7 | 5.1 | 39.0 | 15.6
CCCCCCCCO | . | -17.5 | 1.2 | -4.8 | -3.8 | -13.1 | .
CCOC(=O)c1cnc2c(ccc3ccccc32)c1NCCO | -2.5 | 3.3 | 61.3* | 48.7 | 29.6 | 38.0 | 69.0*
CC(C)NC(=O)c1ccc(N(Cc2ccc(Cl)cc2)S(C)(=O)=O)cc1 | -4.0 | -0.9 | 1.5 | 5.5 | 10.7 | -11.6 | .
C=CCn1c(-c2ccc(OC)cc2)csc1=Nc1c(C)n(C)n(-c2ccccc2)c1=O | 9.4 | -25.3 | 41.7* | 48.3 | 5.6 | 36.6 | 33.1*
